High-throughput results: PubChem, National Center for Advancing Translational Sciences (NCATS)
This is a sample that favours compounds with a hit; in the whole collection about 19% have one here.
HT1080NT lethal = qHTS for induction of synthetic lethality in tumor cells producing 2HG: qHTS for the HT-1080-NT fibrosarcoma cell line | 1.6% of 360,000 active | Potency, µM (series often up to 46.1 µM), for inactives: top-dose activity, negative = less viability, actives largely listed as cytotoxic | HT-1080-NT fibrosarcoma viability, CellTiter-Glo ATP luminescence, 48 h | AID 686970, 2013;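 note: NT is the 2HG producing partner of a matched IDH1 knockdown line; 0% = DMSO-treated cells and -100% = media-only wells without cells; nearly all actives have a fitted effect of over 55% in size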
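Read-out is CellTiter-Glo luminescence after 10 minutes at room temperature, following 48 hours' compound treatment of HT-1080-NT cells (750 cells/well, RPMI, 5% FBS, 37 degrees C).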
KB-3-1 cytotox = qHTS assay for MDR1-selective chemotherapeutics: Primary screen using the parental adenocarcinoma cell KB-3-1; KB-3-1 viability, CellTiter-Glo ATP luminescence, 72 h; Potency, µM (doses to about 46.1 µM), actives largely listed as cytotoxic; 1.4% of 400,000 active; note: nearly all actives have a fitted effect of over 60% in size
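KB-3-1 parental drug-naive adenocarcinoma cells in DMEM/10% FBS, incubated 72 h at 37 C with pin-transferred compounds across a concentration series. Viability by CellTiter-Glo luminescence; concentration-response curves fitted after normalization.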
HT1080 IDH1KD tx = qHTS for induction of synthetic lethality in tumor cells producing 2HG: qHTS for the HT-1080-IDH1KD cell line; HT-1080 IDH1 knockdown viability, ATP luminescence, 48 h; Potency, µM (titrated, usually from 46.1 µM), for the others: at the highest dose activity, negative = toxicity, hits mostly cytotoxic; 2% of 360,000 active;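 note: 0% = DMSO wells and -100% = cell-free medium wells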
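Knockdown cells (IDH1KD HT-1080) received compounds 2 h after plating at 750 cells/well and were kept 48 h at 37 °C in 5% FBS RPMI. A CellTiter-Glo luminescence read gave % activity for curve fitting.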
TDP1 cell noCPT = qHTS for Inhibitors of human tyrosyl-DNA phosphodiesterase 1 (TDP1): qHTS in cells in absence of CPT. DT40 Tdp1-/- hTDP1 cells, no CPT, ATP luminescence, 48 h. Potency, µM (doses to about 46.2 µM), without a hit: at the top dose activity change, negative = growth inhibition, actives largely listed as inhibitors. 15% of 420,000 active. AID 686978, 2013; note: nearly all actives have a fitted effect of over 55% in size
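Chicken DT40 Tdp1-/- cells stably complemented with human TDP1 were seeded at 400 cells/well with DMSO in place of 20 nM camptothecin. After compound pinning, cells grew at least 48 hr at 37 °C; viability read by CellTiter-Glo luminescence.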
TDP1 cell CPT = qHTS for Inhibitors of human tyrosyl-DNA phosphodiesterase 1 (TDP1): qHTS in cells in presence of CPT; chicken DT40 Tdp1-/-;hTDP1 cells + 20 nM CPT, ATP luminescence, 48 h; Potency, µM (titrated, usually from 46.2 µM), inactives show at the highest dose activity change, negative = growth inhibition, hits mostly inhibitors; 12% of 420,000 active; AID 686979, 2013; note: nearly all actives have a fitted effect of over 55% in size
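Chicken DT40 Tdp1-/- cells stably complemented with human TDP1 were seeded at 400 cells/well in medium containing 20 nM camptothecin, exposed to pin-transferred compounds, and grown at 37 °C for at least 48 hr. Viability was read as ATP luminescence.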
KB-V1 cytotox = qHTS assay for MDR1-selective chemotherapeutics: Primary screen using the drug-selected MDR subline cells KB-V1; KB-V1 MDR cells viability, CellTiter-Glo, 72 h; Potency, µM (top dose mostly 46.1 µM), most hits filed as cytotoxic; 3.4% of 400,000 active; AID 1347076, 2019; note: nearly all actives have a fitted effect of over 60% in size
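qHTS viability screen in drug-selected KB-V1 MDR cells: 72 h compound treatment at 37 degrees C, ATP luminescence end point.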
The depositor's hits bear a star; i = inactive; ? = inconclusive; / = not tested or not shown; ! = a repeat was not active; [ ] = dose if it differs, or a comment. Calls come from the whole dose curve; as a rule, active = well fitted curve in the direction sought with a large enough effect; inconclusive = small, poorly fitted or top-dose-only effect, or another doubt; inactive = no such curve, though single readings can be large; an effect the other way counts as inactive or inconclusive. Unless noted, % is set by controls: 0 for no effect and ±100 for the full control effect; potency is the fitted concentration of half-maximal effect.

SMILES	HT1080NT lethal	KB-3-1 cytotox	HT1080 IDH1KD tx	TDP1 cell noCPT	TDP1 cell CPT	KB-V1 cytotox
Nc1c(S(=O)(=O)c2ccccc2)c2nc3ccccc3nc2n1/N=C/c1cccc(O)c1	-30%	?	-3%[9.24 µM]	23µM*	15µM*	?
CC(=O)Nc1ccc(/C=C/c2sc3ccccc3[n+]2CCCCI)cc1	/	i	/	?	?	i
Nc1nonc1C(=O)NCCNCc1ccccc1F	/	i	/	/	/	i
Cc1ccc(Oc2nc3ccccn3c(=O)c2/C=C(\C#N)c2nc3ccccc3s2)c(C)c1	/	i	/	4.1µM*	12µM*	i
COc1ccccc1C(=O)N1CCN(c2nc3cc(C)cc(C)c3cc2C#N)CC1	0%	i	-7%	21µM*	23µM*	?
CNC(=O)C1Cc2c(-c3ccc4c(c3)OCO4)ccnc2O1 (stereo unspecified)	-2%	i	-1%	-28%	-30%	i
Cc1cccc(N(C(=O)Cn2nnc3ccccc32)C(C(=O)NC(C)(C)C)c2ccsc2)c1C (stereo unspecified)	2%	i	4%	16µM*	?	i
O=C(O)c1cc(=O)c2ccccc2[nH]1	-3%	i	-5%	-12%	0.058µM*!	?
COc1ccc(NC(=O)CCS(=O)(=O)c2cccc3nonc23)cc1Cl	1%	i	5%	-16%	?	i
FC(F)(F)c1nc2ccccc2nc1N/N=C\c1ccccc1	-14%	?	-14%	18µM*	21µM*	?
O=C(Oc1ccccc1)N1CCC2(CCCN(c3ccccc3)C2)CC1	/	/	/	-20%	0%	/
Cc1c(Cl)cccc1-c1ccc(/C=C(\C#N)c2nc3ccccc3[nH]2)o1	/	i	/	4.1µM*	10µM*	i
C=CCn1cc(C(=O)N2CCc3ccccc3C2)c(=O)c2cc(S(=O)(=O)N(CC)CC)ccc21	2%	i	14%	18µM*	?	i
O=C(Cn1cc(SCc2ccc(C(F)(F)F)cc2)c2ccccc21)N1CCCCC1	/	/	/	23µM*	?	/
Cc1c(C)c2cccnc2c2ncccc12	10µM*	6.5µM*	5.2µM*	1.5µM*	1.8µM*	?
Cc1ccsc1C1C(C(=O)O)c2ccccc2C(=O)N1C (stereo unspecified)	6%	i	3%	-18%	0%	i
COC(=O)c1cc2c(cc1NC(=O)c1cnn(-c3ccc(C)cc3)c1-n1cccc1)OCO2	/	/	/	-4%	-8%	/
O=C(NCC1CCCO1)c1cccc(S(=O)(=O)Nc2ccccc2Cl)c1 (stereo unspecified)	-1%	i	1%	-13%	-21%	i
CCc1ncc(C(O)c2ccc(Cl)cc2)n1Cc1ccccc1 (stereo unspecified)	-9%	?	?	12µM*	18µM*	?
CN(C)CCNc1ncnc2sc(-c3ccccc3)cc12	?	i	?	18µM*	?	i
CCC(=O)N1CCc2cc(Br)cc(S(=O)(=O)NCc3cccc(OC)c3)c21	/	i	/	-24%	-1%	i
CCOC(=O)C1=C(c2cccc(Oc3ccccc3)c2)NC(=S)NC1C (stereo unspecified)	?	?	-8%[9.24 µM]	23µM*	?	16µM*
O=[N+]([O-])c1ccc(NN=Cc2ccco2)nc1	-5%	i	-23%	-28%	3%	i
Cc1cccc(NCc2nnc(-c3ccccc3)o2)c1C	-17%	i	-18%	?	?	18µM*
Cc1cc(C)c(NC(=O)CCCn2c(C)c3cnn(-c4ccccc4)c(=O)c3c2C)c(C)c1	/	i	/	23µM*	?	i
SMILES	HT1080NT lethal	KB-3-1 cytotox	HT1080 IDH1KD tx	TDP1 cell noCPT	TDP1 cell CPT	KB-V1 cytotox
CC1CCCN(C(=O)CCCn2c(=S)[nH]c3ccccc3c2=O)C1 (stereo unspecified)	2%	i	13%	?	-1%	8.2µM*
CN(Cc1ccco1)C(=O)C1CCC(=O)N(CCc2cccc(F)c2)C1 (stereo unspecified)	-6%	i	-4%	?	?	i
Cc1sc2ncnc(N/N=C/c3ccccc3O)c2c1C	?	?	?	3.3µM*	3.7µM*	?
Cc1ccccc1OCC(=O)NCC(c1cccs1)N1CCOCC1 (stereo unspecified)	-7%	?	-10%	?	?	16µM*
Nc1ncnc2c1ncn2[C@@H]1O[C@H](C(=O)NCCCN2CCCC2=O)[C@@H](O)[C@H]1O	18%	i	26%	15%	0%	i
COc1ccc(-c2csc(NC(=O)CSc3nc4ccccc4c(=O)[nH]3)n2)cc1	18µM*	i	16µM*	?	?	i
NC(=NC(=O)c1ccc(OCC(F)(F)F)nc1)c1ccccc1	-1%	i	-2%	?	-29%	i
CCCN1CCC(=O)N(CCSc2ccc(OC)cc2)CC1	?	?	23µM*	5.8µM*	5.8µM*	i
Cc1ccc(S(=O)(=O)NCCC(c2ccccc2)c2ccco2)cc1 (stereo unspecified)	-1%	i	-6%	?	-22%	23µM*
COc1ccc(OC)c(NC(=O)c2sc3nc4c(cc3c2N)CCCCCC4)c1	/	i	/	?	?	i
O=C(c1cnccn1)N1CCC2(CC1)CN(c1ccncc1)C2	/	/	/	-11%	-1%	/
